According to PubChem BioAssay AID504389 (National Center for Advancing Translational Sciences (NCATS), 2011):
Inconclusive results are not listed. Active and inactive are the calls of the source. Calls follow the shape of the dose curve; as a rule, active = well fitted curve in the direction sought with a large enough effect; inconclusive = small, poorly fitted or top-dose-only effect, or effect the other way, or another doubt; inactive = no such curve, though single readings can be large or run the other way.

Biological target: Thyrotropin receptor (Homo sapiens) (UniProt P16473)
Experiment: qHTS Assay for Antagonists of the Thyroid Stimulating Hormone Receptor: SAR for Probe
Conditions: HEK293-TSHR, TSH-stimulated cAMP HTRF, 2 h; series mostly up to 57.5 µM; activity change, negative = inhibition: at the top concentration
Description: TSH is an alpha/beta heterodimeric glycoprotein hormone secreted from the anterior pituitary gland which belongs to the glycoprotein hormone family. The actions of TSH are mediated by a seven-transmembrane receptor, which upon TSH binding couples preferentially to the G-alpha (s) protein (Gs), resulting in activation of adenylate cyclase and increase in cyclic adenosine 3', 5' monophosphate (cAMP). The TSH receptor (THSR) is mainly expressed in thyroid follicular cells and regulates their growth and function. This cell based assay was conducted on a TSHR transfected HEK 293 cell line, measuring cAMP stimulation using antibody-based Homogeneous Time Resolved Fluorescence (HTRF). Our goal is to identify small molecules that will inhibit (antagonize) the thyroid-stimulating hormone receptor (TSHR), a member of the 7 transmembrane-spanning receptor (7TMR) family of cell surface receptors. TSHR-mediated hyperthyroidism is important in thyroid pathology. The development of small molecule antagonists of TSHR may lead to therapeutic approaches for TSHR-mediated hyperthyroidism caused by constitutively activating mutations or stimulating auto-antibodies associated with Graves' disease. Graves' disease is the leading cause of hyperthyroidism and is caused by autoantibodies that stimulate TSHR (TsAbs) causing thyroid growth and unregulated overproduction of thyroid hormones and existing treatments have liabilities (agranulocytosis). In addition, TSHRs are known to be expressed in multiple extrathyroidal tissues including bone, brain, kidney, testis, fat and cells of the immune system but the role of the TSHR in these tissues is not clear. Therefore, TSHR antagonists/inverse agonists could be used as probes of extrathyroidal TSHR function. Finally, TSHR inverse agonists, which are a subclass of antagonists that inhibit agonist-independent (or basal or constitutive) TSHR signaling, could be used to inhibit TSH-independent signaling in patients with recurrent or metastatic thyroid cancer who are receiving thyroid hormone to suppress TSH. The present assay presents confirmation data for analogues of series of interest in the primary screening assay.
An anti cAMP antibody contains a fluorescent cryptate tag (excitation 337 nm; emission 620 nm) and the acceptor is cAMP-d2 (excitation 620 nm; emission 665 nm). When antibody and cAMP-d2 interact and are excited by a 337 nm light, a FRET occurs resulting in emission at 665 nm. The assay is competition between cAMP-d2 and cAMP (from the cell lysate). The homogeneous protocol allows for one step dispense after stimulation that is automation friendly. Step, Parameter, Value, Description 1, Cells, 3 uL, 2000 TSHR freshly harvested cells/well 1536 TC treated White solid bottom plate (Cells resuspended in 10 mM HEPES buffered HBSS and 70 uM RO 20-1724) 2, Compound, 23 nL, Libraries and controls 3, Compound, 1 uL, EC80 TSH (4 nM final) 4, Time, 2 hours, 37C 5, Reagent, 2 uL, cAMP antibody diluted 1:20 in lysis buffer 6, Time, 30 minutes, Room temperature 7, Detector, HTRF settings, Viewlux

Chain of Thyrotropin receptor (Homo sapiens) (P16473 whole entry, looked up): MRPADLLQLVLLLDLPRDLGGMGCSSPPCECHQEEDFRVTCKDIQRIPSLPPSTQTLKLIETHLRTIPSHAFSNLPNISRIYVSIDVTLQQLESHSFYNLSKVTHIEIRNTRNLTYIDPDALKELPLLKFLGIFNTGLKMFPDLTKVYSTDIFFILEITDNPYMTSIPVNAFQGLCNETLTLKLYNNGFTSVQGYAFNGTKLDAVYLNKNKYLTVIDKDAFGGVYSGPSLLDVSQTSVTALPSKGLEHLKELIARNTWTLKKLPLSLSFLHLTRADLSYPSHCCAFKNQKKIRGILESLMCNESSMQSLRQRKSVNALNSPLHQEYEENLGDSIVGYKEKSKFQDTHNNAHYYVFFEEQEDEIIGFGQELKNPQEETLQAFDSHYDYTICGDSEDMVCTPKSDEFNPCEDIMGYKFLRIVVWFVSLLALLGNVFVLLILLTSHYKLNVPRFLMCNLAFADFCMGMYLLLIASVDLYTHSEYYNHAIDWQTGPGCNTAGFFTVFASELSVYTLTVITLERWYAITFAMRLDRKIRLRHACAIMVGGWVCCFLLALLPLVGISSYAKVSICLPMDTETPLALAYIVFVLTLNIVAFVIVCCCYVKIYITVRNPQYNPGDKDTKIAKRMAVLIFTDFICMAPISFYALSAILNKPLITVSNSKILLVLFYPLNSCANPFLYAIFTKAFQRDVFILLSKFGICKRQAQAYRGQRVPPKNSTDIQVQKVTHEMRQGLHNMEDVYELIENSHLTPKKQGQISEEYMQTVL

| SMILES | activity change, negative = inhibition | Potency |
| --- | --- | --- |
| COc1ccc(C2Nc3ccccc3C(=O)N2Cc2ccco2)cc1COc1c(C(C)C)cccc1C(C)C (configuration not stated) | -9.22% (inactive) |  |
| COc1ccc(OCc2cc(C3Nc4ccccc4C(=O)N3Cc3ccccc3)ccc2OC)cc1 (configuration not stated) | 0.228% (inactive) |  |
| Cc1cccc(C)c1OCc1cccc(C2Nc3ccccc3C(=O)N2Cc2ccco2)c1 (configuration not stated) |  | 32.6 µM (active) |
| COc1ccc(C2Nc3ccccc3C(=O)N2Cc2ccccc2)cc1COc1ccc(Cl)cc1 (configuration not stated) | 0.804% (inactive) |  |
| COc1ccc(C2Nc3ccccc3C(=O)N2Cc2cccs2)cc1COc1c(C)cc(NC(C)=O)cc1C (configuration not stated) | -13.2% (inactive) |  |
| COc1ccc(C2Nc3ccccc3C(=O)N2Cc2ccco2)cc1COc1ccccc1 (configuration not stated) | -5.86% (inactive) |  |
| COc1ccc(C(=O)O)cc1COc1ccc(NC(C)=O)cc1 | 1.98% (inactive) |  |
